# Data: ChEMBL document CHEMBL1961873, “Compounds: GSK PKIS; Assays: Nanosyn kinase panel” (2012)
# Legend:
# [1] = biological target: Serine/threonine-protein kinase 4 (Homo sapiens) (UniProt Q13043); conditions: at 0.1 µM
# [2] = biological target: Serine/threonine-protein kinase 4 (Homo sapiens) (UniProt Q13043); conditions: at 1 µM
# [3] = biological target: Serine/threonine-protein kinase 3 (Homo sapiens) (UniProt Q13188); conditions: at 0.1 µM
# [4] = biological target: Serine/threonine-protein kinase 3 (Homo sapiens) (UniProt Q13188); conditions: at 1 µM
# [5] = biological target: Serine/threonine-protein kinase 26 (Homo sapiens) (UniProt Q9P289); conditions: at 0.1 µM
# [6] = biological target: Serine/threonine-protein kinase 26 (Homo sapiens) (UniProt Q9P289); conditions: at 1 µM
# [7] = biological target: Serine/threonine-protein kinase PAK 1 (Homo sapiens) (UniProt Q13153); conditions: at 0.1 µM
# [8] = biological target: Serine/threonine-protein kinase PAK 1 (Homo sapiens) (UniProt Q13153); conditions: at 1 µM
# [9] = biological target: Serine/threonine-protein kinase PAK 2 (Homo sapiens) (UniProt Q13177); conditions: at 0.1 µM
# [10] = biological target: Serine/threonine-protein kinase PAK 2 (Homo sapiens) (UniProt Q13177); conditions: at 1 µM
# [11] = biological target: Serine/threonine-protein kinase PAK 3 (Homo sapiens) (UniProt O75914); conditions: at 0.1 µM
# [12] = biological target: Serine/threonine-protein kinase PAK 3 (Homo sapiens) (UniProt O75914); conditions: at 1 µM
# [13] = biological target: Serine/threonine-protein kinase PAK 5 (Homo sapiens) (UniProt Q9P286); conditions: at 0.1 µM
# [14] = biological target: Serine/threonine-protein kinase PAK 5 (Homo sapiens) (UniProt Q9P286); conditions: at 1 µM
# [15] = biological target: Serine/threonine-protein kinase PAK 6 (Homo sapiens) (UniProt Q9NQU5); conditions: at 0.1 µM
# [16] = biological target: Serine/threonine-protein kinase PAK 6 (Homo sapiens) (UniProt Q9NQU5); conditions: at 1 µM
# [17] = tested on: Tyrosine-protein kinase ABL1 (Homo sapiens), P00519 [E255K]; conditions: at 0.1 µM
# [18] = tested on: Tyrosine-protein kinase ABL1 (Homo sapiens), P00519 [E255K]; conditions: at 1 µM
# [19] = tested on: Tyrosine-protein kinase ABL1 (Homo sapiens), P00519 [H396P]; conditions: at 0.1 µM
# [20] = tested on: Tyrosine-protein kinase ABL1 (Homo sapiens), P00519 [H396P]; conditions: at 1 µM
# [21] = tested on: Tyrosine-protein kinase ABL1 (Homo sapiens), P00519 [M351T]; conditions: at 0.1 µM
# [22] = tested on: Tyrosine-protein kinase ABL1 (Homo sapiens), P00519 [M351T]; conditions: at 1 µM
# [23] = tested on: Tyrosine-protein kinase ABL1 (Homo sapiens), P00519 [Q252H]; conditions: at 0.1 µM
# [24] = tested on: Tyrosine-protein kinase ABL1 (Homo sapiens), P00519 [Q252H]; conditions: at 1 µM
# [25] = tested on: Tyrosine-protein kinase ABL1 (Homo sapiens), P00519 [T315I]; conditions: at 0.1 µM
# [26] = tested on: Tyrosine-protein kinase ABL1 (Homo sapiens), P00519 [T315I]; conditions: at 1 µM
# [27] = tested on: Tyrosine-protein kinase ABL1 (Homo sapiens), P00519 [Y253F]; conditions: at 0.1 µM
# [28] = tested on: Tyrosine-protein kinase ABL1 (Homo sapiens), P00519 [Y253F]; conditions: at 1 µM
# [29] = biological target: Tyrosine-protein kinase ABL1 (Homo sapiens) (UniProt P00519); conditions: at 0.1 µM
# [30] = biological target: Tyrosine-protein kinase ABL1 (Homo sapiens) (UniProt P00519); conditions: at 1 µM
# [31] = biological target: ALK tyrosine kinase receptor (Homo sapiens) (UniProt Q9UM73); conditions: at 0.1 µM
# [32] = biological target: ALK tyrosine kinase receptor (Homo sapiens) (UniProt Q9UM73); conditions: at 1 µM
# [33] = biological target: Tyrosine-protein kinase ABL2 (Homo sapiens) (UniProt P42684); conditions: at 0.1 µM
# [34] = biological target: Tyrosine-protein kinase ABL2 (Homo sapiens) (UniProt P42684); conditions: at 1 µM
# [35] = biological target: Tyrosine-protein kinase receptor UFO (Homo sapiens) (UniProt P30530); conditions: at 0.1 µM
# [36] = biological target: Tyrosine-protein kinase receptor UFO (Homo sapiens) (UniProt P30530); conditions: at 1 µM
# [37] = biological target: Tyrosine-protein kinase Blk (Homo sapiens) (UniProt P51451); conditions: at 0.1 µM
# [38] = biological target: Tyrosine-protein kinase Blk (Homo sapiens) (UniProt P51451); conditions: at 1 µM
# [39] = biological target: Cytoplasmic tyrosine-protein kinase BMX (Homo sapiens) (UniProt P51813); conditions: at 0.1 µM
# [40] = biological target: Cytoplasmic tyrosine-protein kinase BMX (Homo sapiens) (UniProt P51813); conditions: at 1 µM
# [41] = biological target: Protein-tyrosine kinase 6 (Homo sapiens) (UniProt Q13882); conditions: at 0.1 µM
# [42] = biological target: Protein-tyrosine kinase 6 (Homo sapiens) (UniProt Q13882); conditions: at 1 µM
# [43] = biological target: Tyrosine-protein kinase BTK (Homo sapiens) (UniProt Q06187); conditions: at 0.1 µM
# [44] = biological target: Tyrosine-protein kinase BTK (Homo sapiens) (UniProt Q06187); conditions: at 1 µM
# [45] = biological target: Tyrosine-protein kinase CSK (Homo sapiens) (UniProt P41240); conditions: at 0.1 µM
# [46] = biological target: Tyrosine-protein kinase CSK (Homo sapiens) (UniProt P41240); conditions: at 1 µM
# [47] = biological target: Discoidin domain-containing receptor 2 (Homo sapiens) (UniProt Q16832); conditions: at 0.1 µM
# [48] = biological target: Discoidin domain-containing receptor 2 (Homo sapiens) (UniProt Q16832); conditions: at 1 µM
# [49] = biological target: Epidermal growth factor receptor (Homo sapiens) (UniProt P00533); conditions: at 0.1 µM
# [50] = biological target: Epidermal growth factor receptor (Homo sapiens) (UniProt P00533); conditions: at 1 µM
# [51] = tested on: Epidermal growth factor receptor (Homo sapiens), P00533 [L858R]; conditions: at 0.1 µM
# [52] = tested on: Epidermal growth factor receptor (Homo sapiens), P00533 [L858R]; conditions: at 1 µM
# [53] = tested on: Epidermal growth factor receptor (Homo sapiens), P00533 [L861Q]; conditions: at 0.1 µM
# [54] = tested on: Epidermal growth factor receptor (Homo sapiens), P00533 [L861Q]; conditions: at 1 µM
# [55] = tested on: Epidermal growth factor receptor (Homo sapiens), P00533 [T790M]; conditions: at 0.1 µM
# [56] = tested on: Epidermal growth factor receptor (Homo sapiens), P00533 [T790M]; conditions: at 1 µM
# Chain of Tyrosine-protein kinase BTK (Homo sapiens) (Q06187 whole entry): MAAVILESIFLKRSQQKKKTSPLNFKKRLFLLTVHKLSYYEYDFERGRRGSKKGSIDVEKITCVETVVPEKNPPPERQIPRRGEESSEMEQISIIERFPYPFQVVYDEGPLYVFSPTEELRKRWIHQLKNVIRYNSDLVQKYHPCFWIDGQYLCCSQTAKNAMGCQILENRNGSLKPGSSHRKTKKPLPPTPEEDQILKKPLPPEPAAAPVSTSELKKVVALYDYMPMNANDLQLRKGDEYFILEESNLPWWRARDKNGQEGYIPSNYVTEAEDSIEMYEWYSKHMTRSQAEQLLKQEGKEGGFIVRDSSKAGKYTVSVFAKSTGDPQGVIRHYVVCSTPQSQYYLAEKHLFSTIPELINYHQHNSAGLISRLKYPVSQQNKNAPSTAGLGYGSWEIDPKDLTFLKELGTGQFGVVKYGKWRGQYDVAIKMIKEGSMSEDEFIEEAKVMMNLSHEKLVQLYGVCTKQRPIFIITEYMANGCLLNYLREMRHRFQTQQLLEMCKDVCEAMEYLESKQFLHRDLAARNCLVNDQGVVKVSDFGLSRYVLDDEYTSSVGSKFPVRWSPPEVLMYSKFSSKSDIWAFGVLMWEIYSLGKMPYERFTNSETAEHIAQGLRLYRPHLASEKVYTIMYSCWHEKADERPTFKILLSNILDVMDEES
# Chain of Serine/threonine-protein kinase PAK 2 (Homo sapiens) (Q13177 whole entry): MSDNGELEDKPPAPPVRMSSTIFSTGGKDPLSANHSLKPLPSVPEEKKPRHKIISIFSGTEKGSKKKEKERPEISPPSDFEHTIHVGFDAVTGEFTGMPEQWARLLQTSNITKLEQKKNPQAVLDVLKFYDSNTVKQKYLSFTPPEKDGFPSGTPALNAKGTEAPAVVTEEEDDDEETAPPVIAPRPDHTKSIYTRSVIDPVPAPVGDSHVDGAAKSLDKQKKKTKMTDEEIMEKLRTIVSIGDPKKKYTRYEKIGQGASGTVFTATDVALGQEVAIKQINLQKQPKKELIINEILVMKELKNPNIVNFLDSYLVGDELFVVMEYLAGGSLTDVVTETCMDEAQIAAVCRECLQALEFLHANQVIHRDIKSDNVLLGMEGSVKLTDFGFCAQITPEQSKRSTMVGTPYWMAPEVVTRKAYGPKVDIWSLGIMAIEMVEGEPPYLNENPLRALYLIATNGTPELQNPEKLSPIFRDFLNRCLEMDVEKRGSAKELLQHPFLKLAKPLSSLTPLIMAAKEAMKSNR
# Chain of Epidermal growth factor receptor (Homo sapiens), P00533 [T790M] (P00533 whole entry T790M): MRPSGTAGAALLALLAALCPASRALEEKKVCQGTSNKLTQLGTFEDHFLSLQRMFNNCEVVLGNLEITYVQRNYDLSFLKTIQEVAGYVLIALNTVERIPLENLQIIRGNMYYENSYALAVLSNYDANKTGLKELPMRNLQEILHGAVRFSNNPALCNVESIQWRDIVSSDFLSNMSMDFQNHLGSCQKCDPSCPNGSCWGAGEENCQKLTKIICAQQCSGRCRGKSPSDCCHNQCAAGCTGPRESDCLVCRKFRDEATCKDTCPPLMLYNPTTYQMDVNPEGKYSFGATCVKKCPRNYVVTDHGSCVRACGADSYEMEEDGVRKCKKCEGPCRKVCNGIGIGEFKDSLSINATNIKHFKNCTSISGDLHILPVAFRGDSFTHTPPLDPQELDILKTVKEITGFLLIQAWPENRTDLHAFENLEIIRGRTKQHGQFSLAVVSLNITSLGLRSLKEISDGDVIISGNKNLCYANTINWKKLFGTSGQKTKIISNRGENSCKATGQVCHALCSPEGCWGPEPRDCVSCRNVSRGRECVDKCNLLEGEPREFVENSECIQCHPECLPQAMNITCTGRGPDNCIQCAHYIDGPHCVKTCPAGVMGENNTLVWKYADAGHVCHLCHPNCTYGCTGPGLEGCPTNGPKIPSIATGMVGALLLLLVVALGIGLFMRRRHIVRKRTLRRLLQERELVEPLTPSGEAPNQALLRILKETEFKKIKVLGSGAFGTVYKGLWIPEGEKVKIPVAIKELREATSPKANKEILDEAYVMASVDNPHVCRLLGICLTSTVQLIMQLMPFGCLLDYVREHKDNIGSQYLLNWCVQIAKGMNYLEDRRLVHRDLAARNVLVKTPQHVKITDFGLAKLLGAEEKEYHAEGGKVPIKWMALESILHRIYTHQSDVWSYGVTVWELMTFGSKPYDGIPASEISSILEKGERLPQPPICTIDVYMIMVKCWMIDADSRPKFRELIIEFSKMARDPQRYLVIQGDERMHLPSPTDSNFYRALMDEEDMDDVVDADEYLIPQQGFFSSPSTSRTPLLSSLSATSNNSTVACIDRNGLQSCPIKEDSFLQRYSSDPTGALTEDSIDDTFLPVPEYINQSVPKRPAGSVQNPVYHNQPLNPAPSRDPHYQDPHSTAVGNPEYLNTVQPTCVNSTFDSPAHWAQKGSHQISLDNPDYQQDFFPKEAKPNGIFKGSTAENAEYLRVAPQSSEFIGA
# Chain of Serine/threonine-protein kinase 4 (Homo sapiens) (Q13043 whole entry): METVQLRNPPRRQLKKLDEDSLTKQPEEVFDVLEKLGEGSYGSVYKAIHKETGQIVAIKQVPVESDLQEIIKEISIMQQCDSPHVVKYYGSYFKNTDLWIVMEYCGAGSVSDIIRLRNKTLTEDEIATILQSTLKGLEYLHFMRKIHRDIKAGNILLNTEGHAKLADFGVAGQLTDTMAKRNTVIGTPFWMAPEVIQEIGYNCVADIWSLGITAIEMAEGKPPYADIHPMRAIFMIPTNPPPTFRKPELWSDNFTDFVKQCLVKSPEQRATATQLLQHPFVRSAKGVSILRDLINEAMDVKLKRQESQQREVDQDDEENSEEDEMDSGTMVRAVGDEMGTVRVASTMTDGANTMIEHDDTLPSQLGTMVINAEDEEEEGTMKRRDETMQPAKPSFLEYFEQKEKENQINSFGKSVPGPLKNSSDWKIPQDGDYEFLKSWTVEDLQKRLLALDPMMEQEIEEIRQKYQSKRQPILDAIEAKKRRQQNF
# Chain of Serine/threonine-protein kinase PAK 6 (Homo sapiens) (Q9NQU5 whole entry, looked up): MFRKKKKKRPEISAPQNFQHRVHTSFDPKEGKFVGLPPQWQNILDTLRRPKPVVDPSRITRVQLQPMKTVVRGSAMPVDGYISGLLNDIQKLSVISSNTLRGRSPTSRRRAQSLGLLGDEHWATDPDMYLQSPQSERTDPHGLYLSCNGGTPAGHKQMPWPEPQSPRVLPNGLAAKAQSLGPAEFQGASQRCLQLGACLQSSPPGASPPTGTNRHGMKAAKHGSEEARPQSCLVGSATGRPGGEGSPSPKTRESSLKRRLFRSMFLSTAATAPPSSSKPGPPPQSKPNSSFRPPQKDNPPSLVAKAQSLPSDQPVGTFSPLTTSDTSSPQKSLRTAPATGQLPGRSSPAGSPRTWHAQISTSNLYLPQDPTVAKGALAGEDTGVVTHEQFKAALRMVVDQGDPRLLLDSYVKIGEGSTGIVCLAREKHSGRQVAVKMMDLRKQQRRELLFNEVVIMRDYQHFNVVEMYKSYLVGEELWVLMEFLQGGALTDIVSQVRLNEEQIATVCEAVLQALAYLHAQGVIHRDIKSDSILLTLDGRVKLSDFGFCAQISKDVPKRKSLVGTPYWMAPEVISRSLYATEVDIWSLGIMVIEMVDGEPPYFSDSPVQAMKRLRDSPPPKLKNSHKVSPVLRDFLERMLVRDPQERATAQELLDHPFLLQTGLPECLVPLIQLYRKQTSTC
# Chain of Epidermal growth factor receptor (Homo sapiens) (P00533 whole entry): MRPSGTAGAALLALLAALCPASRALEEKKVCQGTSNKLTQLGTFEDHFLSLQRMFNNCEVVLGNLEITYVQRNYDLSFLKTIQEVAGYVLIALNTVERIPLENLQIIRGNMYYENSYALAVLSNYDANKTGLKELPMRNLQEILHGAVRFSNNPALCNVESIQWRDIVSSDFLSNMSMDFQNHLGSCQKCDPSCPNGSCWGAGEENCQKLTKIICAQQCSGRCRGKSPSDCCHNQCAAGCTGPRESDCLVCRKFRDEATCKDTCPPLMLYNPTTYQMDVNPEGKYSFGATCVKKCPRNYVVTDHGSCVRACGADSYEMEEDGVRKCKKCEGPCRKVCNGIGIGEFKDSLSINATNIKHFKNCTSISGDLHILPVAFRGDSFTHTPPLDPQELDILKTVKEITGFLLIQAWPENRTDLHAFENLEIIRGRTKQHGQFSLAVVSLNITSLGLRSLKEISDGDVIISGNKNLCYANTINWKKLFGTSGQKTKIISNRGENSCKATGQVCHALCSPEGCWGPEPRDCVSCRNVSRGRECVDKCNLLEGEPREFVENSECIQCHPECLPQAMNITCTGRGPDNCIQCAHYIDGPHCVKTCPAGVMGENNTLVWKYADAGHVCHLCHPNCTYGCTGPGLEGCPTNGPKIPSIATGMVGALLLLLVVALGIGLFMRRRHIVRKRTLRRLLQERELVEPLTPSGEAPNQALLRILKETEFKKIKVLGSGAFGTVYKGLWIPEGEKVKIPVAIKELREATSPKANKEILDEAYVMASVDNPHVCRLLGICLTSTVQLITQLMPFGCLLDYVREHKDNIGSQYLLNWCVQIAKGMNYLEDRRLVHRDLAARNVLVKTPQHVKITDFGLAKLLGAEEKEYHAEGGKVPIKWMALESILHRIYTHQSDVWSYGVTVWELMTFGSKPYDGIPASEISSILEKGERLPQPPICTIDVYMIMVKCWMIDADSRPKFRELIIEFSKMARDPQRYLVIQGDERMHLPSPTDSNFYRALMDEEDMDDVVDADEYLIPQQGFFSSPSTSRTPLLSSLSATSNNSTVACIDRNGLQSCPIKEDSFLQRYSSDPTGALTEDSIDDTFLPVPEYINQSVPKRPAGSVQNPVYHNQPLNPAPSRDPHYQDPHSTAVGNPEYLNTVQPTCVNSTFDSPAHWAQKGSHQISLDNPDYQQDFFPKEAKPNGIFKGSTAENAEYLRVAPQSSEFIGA
smiles,measurement,setting,value
CNC(=O)Oc1cc(C)c(/C=C/c2cncc(C(=O)NC)c2)c(C)c1,inhibition,[1],4.28%
same,inhibition,[2],7.77%
same,inhibition,[3],4.88%
same,inhibition,[4],4.5%
same,inhibition,[5],-0.01%
same,inhibition,[6],-0.02%
same,inhibition,[7],3.48%
same,inhibition,[8],5.41%
same,inhibition,[9],1.99%
same,inhibition,[10],1.98%
same,inhibition,[11],1.98%
same,inhibition,[12],3.68%
same,inhibition,[13],-4.59%
same,inhibition,[14],-1.52%
same,inhibition,[15],5.83%
same,inhibition,[16],-0.24%
same,inhibition,[17],7.72%
same,inhibition,[18],50.5%
same,inhibition,[19],17.9%
same,inhibition,[20],66.5%
same,inhibition,[21],18.4%
same,inhibition,[22],65%
same,inhibition,[23],14.5%
same,inhibition,[24],58.6%
same,inhibition,[25],1.76%
same,inhibition,[26],3.56%
same,inhibition,[27],23%
same,inhibition,[28],69.2%
same,inhibition,[29],12.9%
same,inhibition,[30],55.8%
same,inhibition,[31],2.46%
same,inhibition,[32],14.2%
same,inhibition,[33],9.35%
same,inhibition,[34],64.3%
same,inhibition,[35],-1.68%
same,inhibition,[36],1.31%
same,inhibition,[37],2.38%
same,inhibition,[38],17.7%
same,inhibition,[39],6.61%
same,inhibition,[40],48.2%
same,inhibition,[41],17.1%
same,inhibition,[42],66.2%
same,inhibition,[43],3.71%
same,inhibition,[44],7.17%
same,inhibition,[45],7.8%
same,inhibition,[46],23%
same,inhibition,[47],1.69%
same,inhibition,[48],4.31%
same,inhibition,[49],1.01%
same,inhibition,[50],3.7%
same,inhibition,[51],1.37%
same,inhibition,[52],18.1%
same,inhibition,[53],1.07%
same,inhibition,[54],2.38%
same,inhibition,[55],0.88%
same,inhibition,[56],0.02%
